# According to PubChem BioAssay (EPA / NIEHS):
# Activity calls are given as the source filed them. Rule for the calls: active = hit-call score of the fitted dose curve at least 0.9, where 1 is the maximum; inactive = score below 0.9.
# Columns and labels:
# [1] = read-out: Interleukin-1 alpha (IL1a), IL1A (gene 3552); test: BSK_KF3CT_IL1a: BioMAP Diversity Plus: KF3CT Assay for Interleukin-1 alpha (IL1a) Biomarker Activity (AID 2283070); conditions: primary human keratinocytes with fibroblasts; actives raise or lower the signal
# How it was run: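 Primary human keratinocyte plus foreskin fibroblast co-culture, dosed and measured at 24 h in 96-well plates. IL-1a level quantified by ELISA; bidirectional fit relative to DMSO.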
# [2] = read-out: TIMP metallopeptidase inhibitor 2 (TIMP2), TIMP2 (gene 7077); test: BSK_KF3CT_TIMP2: BioMAP Diversity Plus: KF3CT Assay for TIMP metallopeptidase inhibitor 2 (TIMP2) Biomarker Activity (AID 2283071); conditions: primary human keratinocytes with fibroblasts; actives raise or lower the signal
# How it was run: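 Co-culture of human primary keratinocytes and foreskin fibroblasts, measured 24 h after chemical dosing. TIMP-2 quantified by ELISA and fitted in both directions relative to DMSO. Cytotoxicity checked in parallel cultures by SRB total-protein staining.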
# [3] = read-out: Transforming growth factor beta 1 (TGFb1), TGFB1 (gene 7040); test: BSK_KF3CT_TGFb1: BioMAP Diversity Plus: KF3CT Assay for Transforming growth factor beta 1 (TGFb1) Biomarker Activity (AID 2283072); conditions: primary human keratinocytes with fibroblasts; actives raise or lower the signal
# How it was run: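 Human keratinocyte/foreskin fibroblast co-culture; TGF-b1 measured by ELISA 24 h after dosing, fitted bidirectionally versus DMSO. Cytotoxicity checked in parallel cultures by total protein (SRB staining, 560 nm).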
# [4] = read-out: C-C motif chemokine 2 (Homo sapiens) (UniProt P13500); test: BSK_KF3CT_MCP1: BioMAP Diversity Plus: KF3CT Assay for Monocyte Chemoattractant Protein 1 (MCP1/CCL2) Biomarker Activity (AID 2283073); conditions: primary human keratinocytes with fibroblasts; actives raise or lower the signal
# How it was run: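 Biomarker MCP-1 is measured by ELISA in primary human keratinocytes co-cultured with foreskin fibroblasts, 24 h after chemical treatment; DMSO serves as the negative control and activity baseline.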
# [5] = read-out: Matrix Metallopeptidase 9 (MMP9), MMP9 (gene 4318); test: BSK_KF3CT_MMP9: BioMAP Diversity Plus: KF3CT Assay for Matrix Metallopeptidase 9 (MMP9) Biomarker Activity (AID 2283074); conditions: primary human keratinocytes with fibroblasts; actives raise or lower the signal
# How it was run: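 Human keratinocyte and foreskin fibroblast co-culture exposed to chemicals for 24 h; MMP9 biomarker measured by ELISA, bidirectional fitting relative to DMSO; cytotoxicity tracked by SRB total protein staining in parallel cultures.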
# [6] = read-out: urokinase plasminogen activator (uPA), PLAU (gene 5328); test: BSK_KF3CT_uPA: BioMAP Diversity Plus: KF3CT Assay for urokinase plasminogen activator (uPA) Biomarker Activity (AID 2283075); conditions: primary human keratinocytes with fibroblasts; actives raise or lower the signal
# How it was run: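 Primary human keratinocyte/foreskin fibroblast co-culture exposed to chemical; uPA measured by ELISA at 24 h. Bidirectional fit versus DMSO, with parallel SRB total-protein staining for cytotoxicity.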
# [7] = read-out: CD40, CD40 (gene 958); test: BSK_LPS_CD40: BioMAP Diversity Plus: LPS Assay for CD40 Biomarker Activity (AID 2283076); conditions: primary human HUVEC with PBMC; actives raise or lower the signal
# How it was run: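 Using a multiplexed primary human co-culture (umbilical vein endothelium plus PBMC), CD40 was read by ELISA 24 h after dosing, with cytotoxicity tracked by sulforhodamine B staining of parallel cultures and activity fitted bidirectionally versus DMSO.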
# [8] = read-out: E-selectin (Homo sapiens) (UniProt P16581); test: BSK_LPS_Eselectin: BioMAP Diversity Plus: LPS Assay for Eselectin Biomarker Activity (AID 2283077); conditions: primary human HUVEC with PBMC; actives raise or lower the signal
# How it was run: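 Dose chemical onto LPS-driven HUVEC/PBMC co-culture; after 24 h, run ELISA for E-selectin; fit up- and down-going responses relative to DMSO control.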
# [9] = read-out: Interleukin-8 (IL8), CXCL8 (gene 3576); test: BSK_LPS_IL8: BioMAP Diversity Plus: LPS Assay for Interleukin-8 (IL8) Biomarker Activity (AID 2283078); conditions: primary human HUVEC with PBMC; actives raise or lower the signal
# How it was run: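 In this LPS system, chemical-treated human umbilical vein endothelium/PBMC co-cultures were harvested at 24 h for IL-8 ELISA.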
# [10] = BSK_LPS_SRB: Viability Assessment in the BioMAP Diversity Plus: LPS Assay (AID 2283079); conditions: primary human HUVEC with PBMC;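 note: total protein by sulforhodamine B absorbance as a cytotoxicity measure; measured one day after compound addition; fitted in both directions against DMSO so loss or gain of signal counts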
# How it was run: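 Cytotoxicity endpoint in human endothelial–PBMC co-culture: 24 h exposure, then SRB (0.1%) staining, 560 nm read.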
# [11] = read-out: Monocyte Chemoattractant Protein-1 (MCP1), CCL2 (gene 6347); test: BSK_LPS_MCP1: BioMAP Diversity Plus: LPS Assay for Monocyte Chemoattractant Protein-1 (MCP1) Biomarker Activity (AID 2283081); conditions: primary human HUVEC with PBMC; actives raise or lower the signal
# How it was run: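 Values derive from bidirectional fitting against DMSO of ELISA-measured MCP-1 in a human primary endothelial and mononuclear cell co-culture, 24 h after chemical addition under LPS activation.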
# [12] = BSK_LPS_PGE2: BioMAP Diversity Plus: LPS Assay for Prostaglandin E2 (PGE2) Biomarker Activity (AID 2283082); conditions: primary human HUVEC with PBMC; actives raise or lower the signal
# How it was run: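 HUVEC plus human PBMC co-culture stimulated with LPS; secreted PGE2 quantified by ELISA 24 h after chemical dosing. Activity fitted bidirectionally against DMSO baseline; parallel SRB staining (0.1% SRB after 10% TCA fixation, 560 nm) flags overt cytotoxicity.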
# [13] = read-out: Macrophage colony-stimulating factor (MCSF), CSF1 (gene 1435); test: BSK_LPS_MCSF: BioMAP Diversity Plus: LPS Assay for Macrophage colony-stimulating factor (MCSF) Biomarker Activity (AID 2283083); conditions: primary human HUVEC with PBMC; actives raise or lower the signal
# How it was run: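 Bidirectional fit versus DMSO of ELISA-measured M-CSF in co-cultured human umbilical vein endothelial cells and PBMC, sampled 24 h after dosing.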
# [14] = read-out: Tissue Factor, F3 (gene 2152); test: BSK_LPS_TissueFactor: BioMAP Diversity Plus: LPS Assay for Tissue Factor Biomarker Activity (AID 2283084); conditions: primary human HUVEC with PBMC; actives raise or lower the signal
# How it was run: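 Read-out: CD142 ELISA, 24 h. System: LPS-driven human endothelial/PBMC co-culture. Analysis: up- or down-signal fitted against DMSO.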
# [15] = read-out: Tumor necrosis factor (Homo sapiens) (UniProt P01375); test: BSK_LPS_TNFa: BioMAP Diversity Plus: LPS Assay for Tumour Necrosis Factor alpha (TNFa) Biomarker Activity (AID 2283085); conditions: primary human HUVEC with PBMC; actives raise or lower the signal
# How it was run: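 Human umbilical vein endothelial cells co-cultured with PBMC and stimulated with LPS. TNFa was measured by ELISA 24 h after chemical dosing, fitted bidirectionally relative to DMSO.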
# [16] = read-out: Vascular cell adhesion molecule 1 (VCAM1), VCAM1 (gene 7412); test: BSK_LPS_VCAM1: BioMAP Diversity Plus: LPS Assay for Vascular cell adhesion molecule 1 (VCAM1) Biomarker Activity (AID 2283086); conditions: primary human HUVEC with PBMC; actives raise or lower the signal
# How it was run: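 Human umbilical vein endothelial cells co-cultured with PBMC and stimulated with LPS; VCAM-1 measured by ELISA 24 h after dosing. Bidirectional curve fitting against DMSO baseline; cytotoxicity tracked in parallel by SRB total-protein staining.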
# [17] = read-out: CD38, CD38 (gene 952); test: BSK_SAg_CD38: BioMAP Diversity Plus: SAg Assay for CD38 Biomarker Activity (AID 2283087); conditions: primary human HUVEC with PBMC; actives raise or lower the signal
# How it was run: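 Human HUVEC plus PBMC co-culture stimulated with superantigen; CD38 measured by ELISA 24 h after chemical dosing. Fluorescence read-out, bidirectional fit against DMSO; cytotoxicity tracked in parallel by SRB and Alamar Blue.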
# [18] = read-out: CD40, CD40 (gene 958); test: BSK_SAg_CD40: BioMAP Diversity Plus: SAg Assay for CD40 Biomarker Activity (AID 2283088); conditions: primary human HUVEC with PBMC; actives raise or lower the signal
# How it was run: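 Endpoint derived by fitting increases or decreases versus DMSO controls. CD40 is detected by fluorescence ELISA in a human vascular co-culture of endothelium and PBMC at 24 h.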
# [19] = read-out: CD69, CD69 (gene 969); test: BSK_SAg_CD69: BioMAP Diversity Plus: SAg Assay for CD69 Biomarker Activity (AID 2283089); conditions: primary human HUVEC with PBMC; actives raise or lower the signal
# How it was run: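 Values derive from bidirectional fitting relative to DMSO vehicle. Cells: umbilical vein endothelium plus peripheral blood mononuclear cells, treated 24 h before fluorescent ELISA for CD69.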
# [20] = read-out: Interleukin-1 alpha (IL1a), IL1A (gene 3552); test: BSK_LPS_IL1a: BioMAP Diversity Plus: LPS Assay for Interleukin-1 alpha (IL1a) Biomarker Activity (AID 2283080); conditions: primary human HUVEC with PBMC; actives raise or lower the signal
# How it was run: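 Primary human HUVEC and PBMC co-culture stimulated with LPS is dosed and harvested at 24 h. Both increases and decreases in ELISA-measured IL-1a are scored relative to DMSO.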
# Sequence of Tumor necrosis factor (Homo sapiens) (P01375 whole entry, looked up): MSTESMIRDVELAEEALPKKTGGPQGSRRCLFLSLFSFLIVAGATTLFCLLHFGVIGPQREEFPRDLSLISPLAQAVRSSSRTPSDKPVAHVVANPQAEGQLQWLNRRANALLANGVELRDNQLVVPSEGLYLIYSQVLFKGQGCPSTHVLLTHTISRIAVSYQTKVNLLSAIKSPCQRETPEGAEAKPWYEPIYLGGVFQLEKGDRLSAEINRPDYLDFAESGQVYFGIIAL
# Sequence of E-selectin (Homo sapiens) (P16581 whole entry, looked up): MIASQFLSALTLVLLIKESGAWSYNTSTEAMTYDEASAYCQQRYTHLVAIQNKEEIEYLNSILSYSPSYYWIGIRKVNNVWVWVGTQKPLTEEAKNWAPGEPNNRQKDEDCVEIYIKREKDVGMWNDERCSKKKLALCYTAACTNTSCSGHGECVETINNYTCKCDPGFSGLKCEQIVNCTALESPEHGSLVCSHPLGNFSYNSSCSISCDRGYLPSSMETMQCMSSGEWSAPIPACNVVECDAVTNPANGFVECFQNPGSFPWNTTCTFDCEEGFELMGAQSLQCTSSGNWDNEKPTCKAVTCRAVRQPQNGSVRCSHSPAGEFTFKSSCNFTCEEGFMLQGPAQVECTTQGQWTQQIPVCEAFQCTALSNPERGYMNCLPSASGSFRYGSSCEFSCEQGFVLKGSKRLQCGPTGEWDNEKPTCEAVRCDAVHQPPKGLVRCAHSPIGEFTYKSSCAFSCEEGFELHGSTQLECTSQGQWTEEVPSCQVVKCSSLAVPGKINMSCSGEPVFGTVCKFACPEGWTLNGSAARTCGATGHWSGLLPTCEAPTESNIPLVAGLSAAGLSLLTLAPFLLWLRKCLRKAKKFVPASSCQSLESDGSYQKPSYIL
compound,measurement,setting,value
Cc1nc(-c2ccccn2)ncc1C(=O)Nn1cc(C)c2cc(F)ccc21,outcome,[1],inactive
same,outcome,[2],inactive
same,outcome,[3],inactive
same,outcome,[4],inactive
same,outcome,[5],inactive
same,outcome,[6],inactive
same,outcome,[7],inactive
same,outcome,[8],inactive
same,outcome,[9],inactive
same,outcome,[10],inactive
same,outcome,[11],inactive
same,outcome,[12],inactive
same,outcome,[13],inactive
same,outcome,[14],inactive
same,outcome,[15],inactive
same,outcome,[16],inactive
same,outcome,[17],inactive
same,outcome,[18],inactive
same,outcome,[19],inactive
CC(C)CC(C)O (stereo not given),outcome,[1],inactive
same,outcome,[2],inactive
same,outcome,[3],inactive
same,outcome,[4],inactive
same,outcome,[5],inactive
same,outcome,[6],inactive
same,outcome,[7],inactive
same,outcome,[8],inactive
same,outcome,[9],inactive
same,outcome,[10],inactive
same,outcome,[11],inactive
same,outcome,[12],inactive
same,outcome,[13],inactive
same,outcome,[14],inactive
same,outcome,[15],inactive
same,outcome,[16],inactive
same,outcome,[17],inactive
same,outcome,[18],inactive
same,outcome,[19],inactive
OC[C@H]1O[C@@H]2O[C@H]3[C@H](O)[C@@H](O)[C@@H](O[C@H]4[C@H](O)[C@@H](O)[C@@H](O[C@H]5[C@H](O)[C@@H](O)[C@@H](O[C@H]6[C@H](O)[C@@H](O)[C@@H](O[C@H]7[C@H](O)[C@@H](O)[C@@H](O[C@H]1[C@H](O)[C@H]2O)O[C@@H]7CO)O[C@@H]6CO)O[C@@H]5CO)O[C@@H]4CO)O[C@@H]3CO,outcome,[1],inactive
same,outcome,[2],inactive
same,outcome,[3],inactive
same,outcome,[4],inactive
same,outcome,[5],inactive
same,outcome,[6],inactive
same,outcome,[7],inactive
same,outcome,[8],inactive
same,outcome,[9],inactive
same,outcome,[10],inactive
same,outcome,[20],inactive
same,outcome,[11],inactive
same,outcome,[12],inactive
same,outcome,[13],inactive
same,outcome,[14],inactive
same,outcome,[15],inactive
same,outcome,[16],inactive
same,outcome,[17],inactive
same,outcome,[18],inactive
same,outcome,[19],inactive
Nc1ccn([C@@H]2O[C@H](CO)[C@@H](O)[C@@H]2O)c(=O)n1,outcome,[1],inactive
same,outcome,[2],inactive
same,outcome,[3],inactive
same,outcome,[4],inactive
same,outcome,[5],inactive
same,outcome,[6],inactive
same,outcome,[7],inactive
same,outcome,[8],inactive
same,outcome,[9],inactive
same,outcome,[10],inactive
same,outcome,[11],inactive
same,outcome,[12],inactive
same,outcome,[13],inactive
same,outcome,[14],inactive
same,outcome,[15],inactive
same,outcome,[16],inactive
same,outcome,[17],inactive
same,outcome,[18],inactive
same,outcome,[19],inactive
CC1(C)C(=O)N(Cl)C(=O)N1Cl,outcome,[1],inactive
same,outcome,[2],inactive
same,outcome,[3],inactive
same,outcome,[4],inactive
same,outcome,[5],inactive
same,outcome,[6],inactive
same,outcome,[7],inactive
same,outcome,[8],inactive
same,outcome,[9],inactive
same,outcome,[10],inactive
same,outcome,[20],inactive
same,outcome,[11],inactive
same,outcome,[12],inactive
same,outcome,[13],inactive
same,outcome,[14],inactive
same,outcome,[15],inactive
same,outcome,[16],inactive
same,outcome,[17],inactive
same,outcome,[18],inactive
same,outcome,[19],inactive
OCc1ccccc1,outcome,[1],inactive
same,outcome,[2],inactive
same,outcome,[3],inactive
same,outcome,[4],inactive
same,outcome,[5],inactive
same,outcome,[6],inactive
same,outcome,[7],inactive
same,outcome,[8],inactive
same,outcome,[9],inactive
same,outcome,[10],inactive
same,outcome,[11],inactive
same,outcome,[12],inactive
same,outcome,[13],inactive
same,outcome,[14],inactive
same,outcome,[15],inactive
same,outcome,[16],inactive
same,outcome,[17],inactive
same,outcome,[18],inactive
same,outcome,[19],inactive
O=C1CN(N=Cc2ccc([N+](=O)[O-])o2)C(=O)N1,outcome,[1],inactive
same,outcome,[2],inactive
same,outcome,[3],inactive
same,outcome,[4],inactive
same,outcome,[5],inactive
same,outcome,[6],inactive
same,outcome,[7],inactive
same,outcome,[8],inactive
same,outcome,[9],inactive
same,outcome,[10],inactive
same,outcome,[20],inactive
same,outcome,[12],inactive
same,outcome,[13],inactive
same,outcome,[14],inactive
same,outcome,[15],inactive
same,AC50,[16],20 µM (active)
same,outcome,[17],inactive
same,outcome,[18],inactive
same,outcome,[19],inactive
